According to PubChem BioAssay (NCATS):
Unmarked numbers belong to inactive results. Records with an inconclusive call do not appear. Activity calls are given as the source filed them. Unless noted, the call rests on the fitted dose curve; in most records, active means well fitted inhibition curve with a large enough effect; inconclusive means small, poorly fitted or top-dose-only effect; inactive means flat fitted curve, though single readings scatter.

What follows are compounds tested against Ubiquitin carboxyl-terminal hydrolase 1 (Homo sapiens) (UniProt O94782) (assay: Inhibitors of USP1/UAF1: Pilot qHTS (AID 504865; further: nearly all actives have a fitted effect of over 35% in size; further: potency means the concentration at half of the fitted maximal effect;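 on activity change, negative = inhibition: rhodamine fluorescence freed from ubiquitin-rhodamine substrate followed over time; top concentration of the series differs between compounds; on the % scale 0 is the no-effect control and ±100 the full control effect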)). Conditions: purified USP1/UAF1, Ub-rhodamine cleavage fluorescence; series mostly up to 114 µM; activity change, negative = inhibition: at the top concentration.
Method in brief: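 USP1/UAF1 complex at 1 nM preincubated 15 min at room temperature with compound, then Ub-Rho substrate added at 150 nM final. Fluorescence (480/540 nm) read kinetically in 50 mM HEPES pH 7.8, 0.5 mM EDTA, 1 mM TCEP, 0.1 mg/ml BSA, 0.01% Tween-20.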

Sequence of Ubiquitin carboxyl-terminal hydrolase 1 (Homo sapiens) (O94782 whole entry, looked up): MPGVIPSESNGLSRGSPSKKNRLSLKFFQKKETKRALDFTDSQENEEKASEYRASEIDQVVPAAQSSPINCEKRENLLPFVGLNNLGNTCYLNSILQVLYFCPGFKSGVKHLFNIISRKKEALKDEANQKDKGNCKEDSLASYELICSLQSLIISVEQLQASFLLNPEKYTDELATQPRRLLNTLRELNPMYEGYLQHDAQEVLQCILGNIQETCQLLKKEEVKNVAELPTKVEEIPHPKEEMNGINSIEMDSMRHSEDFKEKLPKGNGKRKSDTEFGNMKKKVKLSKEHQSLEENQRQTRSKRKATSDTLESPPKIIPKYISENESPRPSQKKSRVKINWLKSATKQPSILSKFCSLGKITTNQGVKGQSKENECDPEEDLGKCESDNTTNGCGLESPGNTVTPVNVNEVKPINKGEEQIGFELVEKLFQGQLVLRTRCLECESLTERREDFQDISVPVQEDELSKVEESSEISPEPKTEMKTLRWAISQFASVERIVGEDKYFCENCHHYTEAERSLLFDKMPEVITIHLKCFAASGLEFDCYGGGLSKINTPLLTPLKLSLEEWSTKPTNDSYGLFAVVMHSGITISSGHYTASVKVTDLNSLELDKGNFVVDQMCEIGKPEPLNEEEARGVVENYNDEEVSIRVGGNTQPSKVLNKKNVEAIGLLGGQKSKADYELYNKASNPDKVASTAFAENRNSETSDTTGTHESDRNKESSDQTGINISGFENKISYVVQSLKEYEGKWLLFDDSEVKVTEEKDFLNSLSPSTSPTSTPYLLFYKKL

| Compound | activity change, negative = inhibition | Potency |
| --- | --- | --- |
| Cc1cccc(Nc2cc(Cl)nc(SCC(=O)O)n2)c1C | -7.42% |  |
| O=C(O)CN1C(=O)c2cccc3cccc(c23)C1=O | -1.81% |  |
| COc1ccccc1O | 1.51% |  |
| CC[C@@]1(c2ccccc2)NC(=O)N(C)C1=O | -8.16% |  |
| C[C@H](N)[C@H](O)c1cccc(O)c1 | -0.841% [at 54.9 µM] |  |
| CCCCCCCCCCCCCCCCCCOCC(O)CO (centres undefined) | -8.16% |  |
| O=C1NS(=O)(=O)c2ccccc21 |  | inactive |
| CCOc1ccc2ccccc2c1C(=O)N[C@@H]1C(=O)N2[C@@H]1SC(C)(C)[C@@H]2C(=O)O | 5.43% [at 54.9 µM] |  |
| O=C1NC(=O)[C@@]2(CCOc3ccc(F)cc32)N1 | -1.3% |  |
| CCOC(=O)c1ccc(O)cc1 | -4.19% |  |
| Oc1cccc(O)c1 |  | inactive |
| CCCCCCCCCCCCOS(=O)(=O)O |  | 79.4 µM (active) |
| O=C1O[C@H]([C@@H](O)CO)C(O)=C1O | -6.31% |  |
| Cc1cc(CC(=O)O)n(C)c1C(=O)c1ccc(Cl)cc1 |  | inactive |
| CC(O)CN(CCN(CC(C)O)CC(C)O)CC(C)O (centres undefined) | -2.43% |  |
| Cc1c(O)cccc1C(=O)N[C@@H](CSc1ccccc1)[C@H](O)CN1C[C@H]2CCCC[C@H]2C[C@H]1C(=O)NC(C)(C)C | -0.974% |  |
| CCN(CC)CCSC(=O)C(c1ccccc1)c1ccccc1 |  | inactive |

| Compound | activity change, negative = inhibition | Potency |
| --- | --- | --- |
| NC(=O)N/N=C/c1ccc([N+](=O)[O-])o1 |  | inactive |
| Cc1ccc(C(C)C)cc2c(C)ccc1-2 | -6.47% |  |
| O=c1cc(CO)occ1O | -2.44% |  |
| Oc1ccc(C(O)CNCCCCCCNCC(O)c2ccc(O)c(O)c2)cc1O (centres undefined) | -0.266% |  |
| Cn1c(=O)c2c(ncn2CC2OCCO2)n(C)c1=O | -4.14% |  |
| CC1(C)[C@@H]2CC[C@@]1(C)C(=O)C2 |  | inactive |
| NCCNCCNCCNCCN | -4.24% |  |
| Nc1ccc(S(=O)(=O)Nc2nccs2)cc1 |  | inactive |
| O=S(=O)(O)NC1CCCCC1 | -1.69% |  |
| CC(O)COc1ccccc1 (centres undefined) | -2.31% |  |
| CC12CCC(CC1)C(C)(C)O2 | -4.82% |  |
| CCCCC(CC)COC(=O)c1ccccc1O (centres undefined) | -3.88% |  |
| CC(C)(C)NCC(O)COc1ccc(NC(=O)NC2CCCCC2)cc1 (centres undefined) | -4.91% |  |
| CCCCOC(=O)c1ccc(O)cc1 |  | inactive |
| OC[C@H]1O[C@@H](O[C@@H]2[C@@H](CO)O[C@](O)(CO)[C@H]2O)[C@H](O)[C@@H](O)[C@H]1O | -1.39% |  |
| c1ccc(CN(CC2=NCCN2)c2ccccc2)cc1 |  | inactive |
| NCCNCCNCCN | 0.867% |  |

Each compound was assayed against DNA dC->dU-editing enzyme APOBEC-3G (Homo sapiens) (UniProt Q9HC16) (assay: qHTS for inhibitors of Vif-A3G interactions: Validation (AID 588379; further: 0% is about no effect)). Conditions: Vif-A3G protein interaction assay; series mostly up to 46.1 µM; activity change, negative = inhibition: at the top concentration.
Method in brief: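 HeLa cells stably expressing Vif and A3G-eYFP, 700 cells/well, incubated overnight at 37 deg C, then exposed to compound overnight at 37 deg C. Inhibition of Vif-mediated degradation read as increased yellow fluorescence (Ex 488/Em 500-530) by laser-scanning cytometry.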

Sequence of DNA dC->dU-editing enzyme APOBEC-3G (Homo sapiens) (Q9HC16 whole entry, looked up): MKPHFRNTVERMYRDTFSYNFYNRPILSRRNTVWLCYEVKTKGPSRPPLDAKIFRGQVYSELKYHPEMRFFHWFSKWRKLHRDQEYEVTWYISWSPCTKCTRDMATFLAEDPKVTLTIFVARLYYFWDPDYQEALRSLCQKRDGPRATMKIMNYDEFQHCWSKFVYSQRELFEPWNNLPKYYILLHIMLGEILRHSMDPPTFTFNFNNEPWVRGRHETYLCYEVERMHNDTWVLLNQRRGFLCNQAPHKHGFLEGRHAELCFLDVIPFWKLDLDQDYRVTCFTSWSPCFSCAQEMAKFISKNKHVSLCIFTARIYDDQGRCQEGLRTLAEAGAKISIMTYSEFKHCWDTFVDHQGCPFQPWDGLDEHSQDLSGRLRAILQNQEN

| Compound | activity change, negative = inhibition |
| --- | --- |
| Cc1cccc(Nc2cc(Cl)nc(SCC(=O)O)n2)c1C | -1.25% |
| O=C(O)CN1C(=O)c2cccc3cccc(c23)C1=O | 1.6% |
| O=c1cc(CO)occ1O | -4.29% |
| CC1(C)[C@@H]2CC[C@@]1(C)C(=O)C2 | 6.08% |
| OC[C@H]1O[C@@H](O[C@@H]2[C@@H](CO)O[C@](O)(CO)[C@H]2O)[C@H](O)[C@@H](O)[C@H]1O | -1.02% |
| c1ccc(CN(CC2=NCCN2)c2ccccc2)cc1 | -1.08% |

What follows are compounds tested against Estrogen receptor (Homo sapiens) (UniProt P03372) (assay: qHTS assay for small molecule antagonists of estrogen receptor alpha signaling (AID 588513; active means well fitted curve in the direction sought with a large enough effect in the signal ratio, with a control signal flat, not every such curve was filed as active; the % refers to the signal ratio; further: on the % scale 0 is the no-effect control and ±100 the full control effect)). Conditions: ER-alpha-UAS-bla HEK293, beta-lactamase ratio, antagonist mode; series mostly up to 76.9 µM; activity, negative = inhibition: at the top concentration.
Method in brief: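 ER-alpha-UAS-bla GripTite HEK 293 cells in 2% charcoal/dextran-treated FBS medium; compounds titrated (1:2, duplicate), then stimulated with 0.5 nM 17-beta-estradiol for 18 h at 37C. CCF4 beta-lactamase fluorescence; Hill-fit IC50 and efficacy.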

Sequence of Estrogen receptor (Homo sapiens) (P03372 whole entry, looked up): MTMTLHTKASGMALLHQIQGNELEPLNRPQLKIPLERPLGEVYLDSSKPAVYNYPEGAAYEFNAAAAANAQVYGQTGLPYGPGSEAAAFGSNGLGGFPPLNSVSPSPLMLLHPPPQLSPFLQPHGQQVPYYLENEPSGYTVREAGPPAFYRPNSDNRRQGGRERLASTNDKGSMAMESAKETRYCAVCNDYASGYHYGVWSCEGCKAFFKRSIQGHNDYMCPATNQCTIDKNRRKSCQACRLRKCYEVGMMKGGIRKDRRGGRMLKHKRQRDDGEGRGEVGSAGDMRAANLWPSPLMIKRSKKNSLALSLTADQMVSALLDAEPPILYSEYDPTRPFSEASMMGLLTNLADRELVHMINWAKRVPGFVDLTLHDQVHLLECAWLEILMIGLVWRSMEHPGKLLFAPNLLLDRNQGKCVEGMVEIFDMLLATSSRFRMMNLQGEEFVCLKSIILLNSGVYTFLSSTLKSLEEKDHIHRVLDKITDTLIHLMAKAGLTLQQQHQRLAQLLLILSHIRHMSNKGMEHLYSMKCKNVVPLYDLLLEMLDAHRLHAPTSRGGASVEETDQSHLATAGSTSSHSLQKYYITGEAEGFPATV

| Compound | activity, negative = inhibition | outcome |
| --- | --- | --- |
| Cc1cccc(Nc2cc(Cl)nc(SCC(=O)O)n2)c1C | -22.7% |  |
| COc1ccccc1O |  | inactive |
| CCOC(=O)c1ccc(O)cc1 | -7.94% |  |
| Oc1cccc(O)c1 | 5.44% |  |
